The results in this text go back to ChEMBL document CHEMBL3433997, “St. Jude Leishmania screening dataset” (2016).

Molecules are shown by their SMILES.

Holding throughout (format): functional
In test [1] the target is Solute carrier family 2, facilitated glucose transporter member 1 (Homo sapiens) (UniProt P11166). Description: ST_JUDE_LEISH: Cytotoxicity at 2uM final concentration against transgenic Leishmania Mexicana promastigotes LmGLUT1 that are glucose transport deficient and complemented with the human glucose transporter GLUT1. Activity is measured by DNA content using SYBR green in vitro.
Chain of Solute carrier family 2, facilitated glucose transporter member 1 (Homo sapiens) (P11166 whole entry): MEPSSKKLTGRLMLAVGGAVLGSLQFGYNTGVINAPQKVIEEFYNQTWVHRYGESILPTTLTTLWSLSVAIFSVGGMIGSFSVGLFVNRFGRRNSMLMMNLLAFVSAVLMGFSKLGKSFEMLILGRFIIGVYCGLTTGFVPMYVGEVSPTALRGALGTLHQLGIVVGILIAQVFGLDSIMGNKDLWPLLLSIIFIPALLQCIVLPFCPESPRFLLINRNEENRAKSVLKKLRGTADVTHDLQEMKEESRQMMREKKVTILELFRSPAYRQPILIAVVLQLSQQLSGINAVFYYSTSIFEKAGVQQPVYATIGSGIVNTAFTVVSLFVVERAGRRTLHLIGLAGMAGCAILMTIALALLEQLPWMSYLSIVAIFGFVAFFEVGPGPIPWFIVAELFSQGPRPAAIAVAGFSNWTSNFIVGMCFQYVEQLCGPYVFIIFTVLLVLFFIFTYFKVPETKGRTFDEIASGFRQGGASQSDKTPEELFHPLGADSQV

Test [2] deals with Hexose transporter 1 (Plasmodium falciparum) (UniProt O97467). Description: ST_JUDE_LEISH: Cytotoxicity at 2uM final concentration against transgenic Leishmania Mexicana promastigotes LmPfHT that are glucose transport deficient and complemented with the Plasmodium falciparum hexose transporter. Activity is measured by DNA content using SYBR green in vitro.
Test [3] has as its target Glucose transporter (Leishmania mexicana) (UniProt O61059). Description: ST_JUDE_LEISH: Cytotoxicity at 2uM final concentration against transgenic Leishmania Mexicana promastigotes LmGT2 that are glucose transport deficient and complemented with the L. Mexicana glucose transporter 2. Activity is measured by DNA content using SYBR green in vitro.

As to `CN(C)CCNC(=O)c1ccc2c(c1)n(C1CCN(S(=O)(=O)c3ccc(-c4ccccc4)cc3)CC1)c(=O)n2CC1CCCCC1`, the figures for the inhibition in test [1], in test [2] and in test [3] were -1.79%, -0.94% and -1.74%, respectively.
Taken in the same sequence, the figures for `O=C(NCc1ccc(F)cc1)c1cc(Br)cc(N2CCN(c3ccncc3)CC2)c1` were 7.75%, 6.55% and 4.17%.
For the compound `O=C(NC1CCCCN(Cc2ccccc2O)C1)c1cccc(C(F)(F)F)c1` (stereo not drawn), the results for the inhibition in test [1], in test [2] and in test [3] were 2.43%, 1.72% and -4.05%, respectively.
Taken in the same sequence, the figures for `O=C(Nc1ccsc1)Nc1cccc(-c2cccc(-c3nc4ccccc4[nH]3)c2)c1` were 9.79%, 10.8% and 4.27%.
Taken in the same sequence, the figures for `CCCCNCc1cc(Cl)c2ccccc2c1O` were 7.17%, 7.57% and 6.58%.
Consider `C=CCOC(=O)N1CCC(CNCc2ccc(-c3ccc(-c4nc5cc(C(F)(F)F)ccc5[nH]4)cc3)cc2)C1` (stereo not drawn), for which the inhibition (usually the change of the read-out against control, counted positive when it falls) is 3.5% in test [1], -0.38% in test [2] and 1.41% in test [3].
Taken in the same sequence, the figures for `CC(C)(C)C(C)(C)Cc1ccc(O)c(CN2CCN(c3ccccc3)CC2)c1` were 0.82%, -0.41% and -0.38%.
Taken in the same sequence, the figures for `O=C(/C=C/c1ccc(Cl)c(Cl)c1)NC1CCN(CCCNC(=O)c2cccc(Cl)c2)CC1` were 6.07%, 6.03% and 7.01%.
Taken in the same sequence, the figures for `Cc1ccc2[nH]c(C3CCCNC3)c(-c3ccncc3)c2c1` (stereo not drawn) were 9.43%, 9.43% and 8.51%.
As for `O=C(Nc1cccc(CN2CCCN(Cc3ncc[nH]3)CC2)c1)c1ccc(-c2ccccc2)cc1`, the inhibition is 0.65% in test [1], 1.21% in test [2] and 2.54% in test [3].
Taken in the same sequence, the figures for `CC(C)(C)c1ccc(NC(=O)c2cccc(CN3CCCN(Cc4cccc(O)c4)CC3)c2)cc1` were 6.18%, 6.24% and 1.99%.
Taken in the same sequence, the figures for `O=C(Nc1ccc2c(c1)CCN(C1CCC1)CC2)c1cn(-c2ccccc2)nc1-c1ccccc1` were 5.38%, 3.65% and 0.52%.
Taken in the same sequence, the figures for `O=C(Nc1ccccc1)N(Cc1ccccc1-c1cccc(CNCc2ccc3c(c2)OCO3)c1)C1CCN(Cc2ccccc2)CC1` were -2.93%, -2.6% and -2.56%.
Consider `COc1ccc2nccc([C@@H](O)CN3CCC(NC(=O)c4ccc(CN5CCN(c6cccc(C)c6)CC5C)cc4)CC3)c2c1` (stereo partly drawn), for which the inhibition is 4.12% in test [1], 1.46% in test [2] and -3.5% in test [3].
Consider `Cn1nccc1C(=O)NCCNCc1ccc(-c2cccc(-c3nc4ccccc4[nH]3)c2)cc1`, for which the inhibition was -0.28% in test [1], -0.94% in test [2] and 0.68% in test [3].
Take `COc1cc(Nc2nccc(-c3c(-c4cccc(NC(=O)c5c(F)cccc5F)c4)nn4ncccc34)n2)cc(OC)c1OC`: the values for the inhibition in test [1], in test [2] and in test [3] were 12.1%, 16.6% and 6.39%, respectively.
Taken in the same sequence, the figures for `Cc1ccccc1C1CCN(C2CCC(NC(=O)/C=C/c3c[nH]c4ccccc34)CC2)CC1` (stereo not drawn) were 2.31%, 0.84% and -0.41%.
Taken in the same sequence, the figures for `COc1cc(OC)c(OC)cc1C=NN=c1cc(C)[nH]c2ccccc12` were 1.25%, 1.67% and -1.17%.
Take `Cc1ccc(/C=C/C(=O)N2CCC(CCN3CCC(c4c[nH]c5ccccc45)CC3)CC2)cc1C`: the inhibition is 1.87% in test [1], 1.19% in test [2] and 6.17% in test [3].
Taken in the same sequence, the figures for `CCCC(C)NC(=O)c1cnn(-c2ccc(C(C)(C)C)cc2)c1OCc1ccc(Br)cc1` (stereo not drawn) were 4.76%, 6.02% and 5.11%.
Take `O=C1CN(C(=O)CCC2CCCC2)C(c2ccc(F)cc2)c2cc(F)ccc2N1` (stereo not drawn): the inhibition in test [1] worked out at 5.81%; in test [2], 3.45%; in test [3], 0.37%.
Taken in the same sequence, the figures for `N#Cc1ccc(N2CCN(Cc3ccc(-c4cccc(-c5nc6ccccc6[nH]5)c4)cc3)CC2)nc1` were 2.3%, 1.43% and 0%.
Taken in the same sequence, the figures for `CS(=O)(=O)c1ccc(CCNCc2ccc(-c3ccc(CN(C(=O)C4CC(=O)c5ccccc54)C4CCN(Cc5ccccc5)CC4)cc3)nc2)cc1` (stereo not drawn) were 1.6%, 1.34% and 2.34%.
Taken in the same sequence, the figures for `CN1CCN(c2ccnc3ccc(NC(=O)Nc4ccc(-c5ccccc5)cc4)cc23)CC1` were 3.26%, 2.25% and 2.96%.
Turning to `CN1CCCC(CN2CCN(Cc3ccc(-c4cccc(-c5nc6cc(F)ccc6[nH]5)c4)cc3)CC2)C1` (stereo not drawn), the inhibition was -0.56% in test [1], 1.31% in test [2] and 2.3% in test [3].
`CCCCc1ccc(C(=O)NC2CCN(C[C@H](O)c3ccnc4ccc(OC)cc34)CC2)cc1`: the inhibition stood at 66.8% in test [1], 65.3% in test [2] and 76.8% in test [3].
Taken in the same sequence, the figures for `CCN1CCN(CCCNc2ccnc3cc(Cl)ccc23)CC1` were 0.93%, 2.24% and 2.15%.
Taken in the same sequence, the figures for `Cc1ccnc2nc(C(=O)Nc3cc(Cl)ccc3N3CCOCC3)nn12` were 5.13%, 5.74% and 5.36%.
For the compound `CN(Cc1cccc(O)c1)C1CCCN(c2cc(NC(=O)c3ccc(F)cc3)ccn2)C1` (stereo not drawn), the inhibition came out at 3.85% in test [1], 6.05% in test [2] and 5.91% in test [3].
Regarding `CC(CO)(CO)NCc1cc2ccc3ccsc3c2c2ccccc12`, the inhibition in test [1] was 77.1%; in test [2], 71.3%; in test [3], 48%.
Taken in the same sequence, the figures for `O=C(NC1CC1)c1ccc(N2CCCCN2CCc2ccccc2)c(C(F)(F)F)c1` were 10.5%, 19.8% and 5.87%.
Taken in the same sequence, the figures for `COc1cc2ccccc2c(CON2C(=N)N=C(N)NC2(C)C)c1OC` were 2.53%, 2.15% and 1.62%.
Taken in the same sequence, the figures for `O=C(NC1CC1)c1ccc(N2CCC(Cc3ccccc3)CC2)c([N+](=O)[O-])c1` were 0.6%, 0.86% and 3.45%.
`CCOC(=O)c1nc(-c2cccc(F)c2)[nH]c1N`: the inhibition is 1.32% in test [1], 0.39% in test [2] and 2.23% in test [3].
Taken in the same sequence, the figures for `CS(=O)(=O)CCNCc1cc(-c2cc3ncnc(Nc4ccc(OCc5cccc(F)c5)c(Cl)c4)c3s2)cs1` were 5.58%, 6.19% and 5.4%.
Taken in the same sequence, the figures for `O=C(Nc1ccc2c(c1)CCN2C1CCN(Cc2cc(F)cc(F)c2F)C1)c1ccco1` (stereo not drawn) were 1.75%, 2.07% and 3.47%.
